Rows were chosen to be rich in hits. Some 4.5% of all compounds tested hit in one or more screens of this group.
PrPC TRFRET – reduces human prion protein on the cell surface. cell surface PrPC, TR-FRET read-out. inhibition, % at 13.8 µM. 370,000 compounds, 0.43% hits; in the data active = inhibition above about 24%; also: 0% = median of the test wells and 100% = reference compound wells
PrP 5UTR inh – inhibition of PrP 5' UTR reporter expression. cell-based PrP 5' UTR mRNA reporter, plate reader. inhibition, % (concentration not given with the values). 340,000 compounds, 0.35% hits. AID 488862; in the data active = inhibition above about 52%; also: 0 = median of the neutral control wells
BJeLR lethal – BJeLR cell viability loss; AID 1554; inhibition, % (test concentration not listed); 300,000 compounds, 0.17% hits; BJeLR (HRASV12) viability, CellTiter-Glo ATP luminescence, 48 h; in the data active = inhibition above about 50%
Mtb FBA inh – Mtb fructose-bisphosphate aldolase inhibition; inhibition, % at 1 µM; P9WQA3; 360,000 compounds, 2.3% hits; purified M. tuberculosis FBA, fluorescence read-out;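 also: 0% = vehicle and 100% = reference inhibitor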
Target sequence (P9WQA3 whole entry, looked up): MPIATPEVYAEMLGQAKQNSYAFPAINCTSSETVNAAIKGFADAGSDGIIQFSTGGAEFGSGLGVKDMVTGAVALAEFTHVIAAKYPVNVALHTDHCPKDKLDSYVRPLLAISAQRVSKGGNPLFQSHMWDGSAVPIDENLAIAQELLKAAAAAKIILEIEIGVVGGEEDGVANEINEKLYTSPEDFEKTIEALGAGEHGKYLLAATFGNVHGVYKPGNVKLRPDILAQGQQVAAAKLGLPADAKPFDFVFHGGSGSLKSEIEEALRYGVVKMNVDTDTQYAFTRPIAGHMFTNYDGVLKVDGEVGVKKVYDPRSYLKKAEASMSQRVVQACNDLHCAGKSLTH
PfHsp40 yeast – restores yeast growth despite PfHsp40 toxicity. growth rescue, % at 12.5 µM. AID 504582. S. cerevisiae expressing PfHsp40, growth rescue, ATP luminescence. 340,000 compounds, 0.68% hits; in the data active = growth rescue above about 28%, passing the limit was not always enough;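 also: yeast W303a lacking pdr1 and pdr3 grown in galactose medium; growth measured after three days at 30 °C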
GDH-TPI counter-1 – counter-screen for M. tuberculosis FBA inhibitors: GDH-TPI coupled enzymes; GDH-TPI coupled enzyme counterscreen, NADH absorbance; inhibition, % at 4.8 µM; 360,000 compounds, 1.2% hits; in the data active = inhibition above about 30%;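 also: 0% = DMSO wells and 100% = wells lacking the enzyme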
Mtb FBA confirm – confirmation of M. tuberculosis fructose-bisphosphate aldolase inhibitors; shares compounds with Mtb FBA inh; 5,600 compounds, 78% hits; inhibition, % at 1 µM; purified M. tuberculosis FBA, fluorescence read-out; AID 651616;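 also: 0% = vehicle wells and 100% = reference inhibitor wells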
GDH-TPI counter-2 – counter-screen for M. tuberculosis FBA inhibitors: GDH-TPI coupled enzyme inhibition; shares compounds with Mtb FBA inh; GDH-TPI coupled enzyme counterscreen, fluorescence; inhibition, % at 1 µM; 5,600 compounds, 81% hits; AID 652141; in the data active = inhibition above about 10%
* hit, by the source's call. Rule as the data show it, unless noted: active = inhibition above about 27%; inactive = the rest.

What do the screens show for `CC(=O)C12CCCCC1CC1[C@@H]3CC(C)C4=CC(=O)CC[C@]4(C)C3CC[C@@]12C` (stereo not given in full)?
PrPC TRFRET: 0; PrP 5UTR inh: -13; BJeLR lethal: 19; Mtb FBA inh: 34*; PfHsp40 yeast: 0; GDH-TPI counter-1: 2; Mtb FBA confirm: 187*; GDH-TPI counter-2: 175*

Results for CCOc1ccc(S(=O)(=O)Nc2ccccc2C(=O)NCC2CCCO2)cc1 (stereo not given) ?
PrPC TRFRET: -6; PrP 5UTR inh: -18; BJeLR lethal: -2; Mtb FBA inh: 31*; PfHsp40 yeast: 0; GDH-TPI counter-1: -2; Mtb FBA confirm: 148*; GDH-TPI counter-2: 108*

How did COCCNc1nc(-c2cc(C)c(C)cc2C)cs1 do in these assays?
PrPC TRFRET: 3; PrP 5UTR inh: -16; BJeLR lethal: 1; Mtb FBA inh: 2; PfHsp40 yeast: -2; GDH-TPI counter-1: -5

Results for Clc1ccc(-n2cc(COCc3ccccc3)nn2)cc1 ?
PrPC TRFRET: -16; PrP 5UTR inh: -74; BJeLR lethal: 5; Mtb FBA inh: 5; PfHsp40 yeast: 1; GDH-TPI counter-1: 3

What do the screens show for `Cc1ccc(C)c(N2CCN(C(=O)Cc3ccc(NC4=NC5CS(=O)(=O)CC5S4)cc3)CC2)c1` (stereo not given)?
PrPC TRFRET: 10; PrP 5UTR inh: -8; BJeLR lethal: -6; Mtb FBA inh: -2; PfHsp40 yeast: 1; GDH-TPI counter-1: -3

What do the screens show for `CC(C)N(C(=O)COC(=O)c1cc(Cl)cc(Cl)c1N)C(C)C`?
PrPC TRFRET: -2; PrP 5UTR inh: -12; BJeLR lethal: -9; Mtb FBA inh: 80*; PfHsp40 yeast: 0; GDH-TPI counter-1: 1; Mtb FBA confirm: 6; GDH-TPI counter-2: 3

Results for Cc1ccc(NC(=O)N2CCCCC2)cc1[N+](=O)[O-] ?
PrPC TRFRET: -2; PrP 5UTR inh: -37; BJeLR lethal: -13; Mtb FBA inh: 4; PfHsp40 yeast: 1; GDH-TPI counter-1: 1

What do the screens show for `CC(/C=C/c1ccccc1)=N/O`?
PrPC TRFRET: -5; PrP 5UTR inh: -14; BJeLR lethal: 0; Mtb FBA inh: 1; PfHsp40 yeast: 0; GDH-TPI counter-1: 6

How did COC(=O)c1cc(=O)nc2sc(-c3cccs3)nn12 do in these assays?
PrPC TRFRET: -11; PrP 5UTR inh: -21; BJeLR lethal: 17; Mtb FBA inh: 35*; PfHsp40 yeast: -2; GDH-TPI counter-1: 29; Mtb FBA confirm: 6; GDH-TPI counter-2: 0

Results for COc1cc2[nH]c3c(=O)n(CCN(C(C)C)C(C)C)cnc3c2cc1OC ?
PrPC TRFRET: -12; PrP 5UTR inh: -2; BJeLR lethal: 4; Mtb FBA inh: 55*; PfHsp40 yeast: -1; GDH-TPI counter-1: 14; Mtb FBA confirm: 6; GDH-TPI counter-2: 2

What do the screens show for `COCCN(CC(=O)Nc1cccc(C)c1C)C(=O)c1ccc(-n2cccn2)cc1`?
PrPC TRFRET: 5; PrP 5UTR inh: -9; Mtb FBA inh: -2; PfHsp40 yeast: -1; GDH-TPI counter-1: 3

Results for COC(=O)C1=CN(CC2CCCO2)C=C(C(=O)OC)C1c1cc(OC)c(OC)c(OC)c1 (stereo not given) ?
PrPC TRFRET: -7; PrP 5UTR inh: -26; BJeLR lethal: 0; Mtb FBA inh: 52*; PfHsp40 yeast: 0; GDH-TPI counter-1: 18; Mtb FBA confirm: 0; GDH-TPI counter-2: -5

Results for COCCNC(=S)Nc1ccc2nc(N3CCOCC3)cc(C)c2c1 ?
PrPC TRFRET: -2; PrP 5UTR inh: -16; BJeLR lethal: -7; Mtb FBA inh: 51*; PfHsp40 yeast: 2; GDH-TPI counter-1: 8; Mtb FBA confirm: 0; GDH-TPI counter-2: -3

What do the screens show for `COc1cc2c(cc1OC)CN(Cc1ccccc1)CC2`?
PrPC TRFRET: -1; PrP 5UTR inh: -13; BJeLR lethal: 0; Mtb FBA inh: 8; PfHsp40 yeast: -1; GDH-TPI counter-1: 17

What do the screens show for `COc1cc(-c2ccc(N3C(c4ccsc4)=Cc4ccccc4C3CC(C)=O)cc2)cc(OC)c1OC` (stereo not given)?
PrPC TRFRET: -2

Results for COP(=O)(CC(=O)O)C(CC(C)C)NC(=O)OCc1ccccc1 (stereo not given) ?
PrPC TRFRET: 3

Results for Cn1c(SCC(=O)NCc2ccco2)nnc1C1CCCC1 ?
PrPC TRFRET: 6; PrP 5UTR inh: -27; BJeLR lethal: 7; Mtb FBA inh: -1; PfHsp40 yeast: 2; GDH-TPI counter-1: -12

From PubChem
